This passage reports AC50 and outcome results from PubChem BioAssay (EPA / NIEHS).

Calls of active or inactive are those of the source. Rule for the calls: active = hit-call score of the fitted dose curve at least 0.9, where 1 is the maximum; inconclusive = response in the unintended direction; inactive = score below 0.9.

The test system of the test is DIO3 (gene 1735). Briefly: CCTE_GLTED_hDIO3: CCTE's human Deiodinase 3 (DIO3) Inhibition Assay, Great Lakes Toxicology and Ecology Division (GLTED) Lab (AID 2284055).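 For AC50: potency is for inhibition seen as loss of released iodide signal.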 The protocol:
CCTE_GLTED_hDIO3 is a cell-free, single-readout assay designed to test the inhibitory activity of chemicals toward human iodothyronine Deiodinase type 3 (DIO3) enzyme. Enzyme is incubated in presence of test chemical for 3 hours during which uninhibited enzyme liberates free iodide from substrate. Free iodide is measured in a second step using the Sandell-Kolthoff method.CCTE_GLTED_hDIO3 is the assay component measured from the CCTE_GLTED_hDIO3 assay. It is designed to make measurements of enzyme activity, a form of enzyme reporter, as detected with absorbance signals by spectrophotometry.Data from the assay component CCTE_GLTED_hDIO3 was analyzed into 1 assay endpoint. This assay endpoint, CCTE_GLTED_hDIO3, was analyzed in the positive analysis fitting direction relative to DMSO as the negative control and baseline of activity. Using a type of enzyme reporter, loss-of-signal activity can be used to understand changes in the enzymatic activity as they relate to the gene DIO3. Furthermore, this assay endpoint can be referred to as a primary readout, because the performed assay has only produced 1 assay endpoint. To generalize the intended target to other relatable targets, this assay endpoint is annotated to the 'deiodinase' intended target family, where the subfamily is 'deiodinase Type 3'.
[…] assay, developed at Great Lakes Toxicology and Ecology Division (GLTED) within the EPA's Center for Computational Toxicology and Exposure (CCTE), is designed to test the chemicals' ability to inhibit DIO3. Assay uses human deiodinase type 3 (DIO3) enzyme produced with adenovirus expression system. Assay is based on iodide release measured by the Sandell-Kolthoff method and is run in 96-well plate format with assay plates run in triplicate (n=3). The method used for the deiodinase assay was largely based on Renko et al. (2012, 2015). These works describe the utilization of the SK reaction to measure deiodinase-liberated iodide in a 96-well-plate format. The SK reaction is based on the reduction of the yellow-colored cerium IV to the non-colored cerium III by arsenic, with the rate of this reaction increased in the presence of iodide in a concentration-dependent manner (Sandell and Kolthoff, 1937). Iodinated test chemicals can interfere as competitive inhibitors, or if the stock chemical has contaminating free-iodide present. Other chemicals, e.g.: nitrite, iron, and thiocyanate can interfere with the Sandell-Kolthoff reaction (see Sandell and Kolthoff, 1937).
For `S=c1[nH]c2ccccc2s1`, the half-maximal activity concentration (AC50) was 73.2 µM (active).

Consider `CCCCCCCCCCCCCCOS(=O)(=O)O`, for which the half-maximal activity concentration (AC50) is 18.5 µM (active). `Cc1ccc(-c2cc(C(F)(F)F)nn2-c2ccc(S(N)(=O)=O)cc2)cc1`: the AC50 was 172 µM (active). For the molecule `CCCCCCCCCCCCCCCCO`, the molecule was called inactive. Take `CC(=O)O[C@]1(C(C)=O)CC[C@H]2[C@@H]3C=C(Cl)C4=CC(=O)[C@@H]5C[C@@H]5[C@]4(C)[C@H]3CC[C@@]21C`: the AC50 was 5.1 µM (active). On the same count and under the same terms, with `Cc1c(C)c2c(c(C)c1O)CCC(C)(COc1ccc(CC3SC(=O)NC3=O)cc1)O2` (stereo not given) the figure was 95.1 µM (active); with `CCCCCCC(C=O)=Cc1ccccc1`, 3.29 µM (active). On the same count and under the same terms, with `CN(C)CCCN1c2ccccc2Sc2ccc(Cl)cc21` the figure was 158 µM (active). Still for that read-out and setting: for `O=C(Oc1ccccc1)c1cccc(C(=O)Oc2ccccc2)c1` the value was 64.5 µM (active). For the molecule `O=Cc1ccccc1C=O`, the half-maximal activity concentration (AC50) was 2.92 µM (active).

Usually AC50 stands for the concentration giving half of the maximal activity seen.
